Shown is part of a subset that was picked to be rich in hits.
Tb PFK block: T. brucei PFK enzyme inhibition | O15648 | T. brucei PFK, ADP-Glo luminescence | Potency, µM (series often up to 57.5 µM), for inactives: at the highest dose activity, negative = inhibition, most hits filed as inhibitors | 330,000 compounds, 0.17% hits | AID 485367;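 also: potency is read from the fitted curve at half-maximal effect; 0% = uninhibited 1x PFK enzyme wells and -100% = no-enzyme wells; nearly all actives have a fitted effect of over 60% in size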
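Compounds were pin-transferred as a titration series up to 57 uM into substrate buffer (0.5 mM F6P, 0.1 mM ATP, pH 8.0), then 1.25 nM PFK was added and reactions ran 45 min before ADP-Glo detection.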
PI5P4Ka inh: PI5P4K alpha (human) kinase inhibition; AID 652105; max response, %; P48426; 330,000 compounds, 1.2% hits; PI5P4Kalpha enzyme, ADP-Glo luminescence, 60 min; hits give low values; active = max response of -50% or lower; inconclusive = between -30% and -50%; inactive = -30% or higher; also: value at the top dose of about 77 µM
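Single end-point luminescence (ADP-Glo) quantified ADP from PI5P4Kalpha turnover; ATP 5 microM final, 1 h at RT, 0.1% CHAPS and 0.28 mM EGTA in HEPES pH 7.4.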
Pin1 inhibitor: blocks the human prolyl isomerase Pin1; Pin1 FP peptide displacement, HiFluor488, 10 min; Q13526; 390,000 compounds, 0.009% hits; Potency, µM (doses to about 115 µM), for inactives: top-dose activity, negative = inhibition, hits mostly inhibitors; AID 504891; active = well fitted inhibition curve with a large enough effect in the polarisation, with a control signal flat, not every such curve was filed as active; inconclusive = small, poorly fitted or top-dose-only effect, or effect the other way, or a change in a side signal; inactive = no such curve, though single readings can be large or run the other way; the % refers to the polarisation; also: potency is read from the fitted curve at half-maximal effect
Target sequence (Q13526 whole entry, looked up): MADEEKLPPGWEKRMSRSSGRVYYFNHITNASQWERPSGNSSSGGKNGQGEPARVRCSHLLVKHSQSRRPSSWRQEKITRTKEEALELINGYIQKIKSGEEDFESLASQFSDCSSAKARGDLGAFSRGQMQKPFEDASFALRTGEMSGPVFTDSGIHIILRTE
PGK inhibitor: inhibitors of T. brucei phosphoglycerate kinase. P07378. PGK/GAPDH coupled, Kinase-Glo luminescence, 60 min. Potency, µM (series often up to 57.5 µM), for the others: at the highest dose activity change, negative = inhibition, most hits filed as inhibitors. 380,000 compounds, 0.043% hits. AID 602233; also: potency is read from the fitted curve at half-maximal effect; nearly all actives have a fitted effect of over 60% in size
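Luminescent ATP detection (Kinase-Glo Plus) follows a 60-minute room-temperature incubation, with wells lacking PGK as controls. Buffer: 100 mM TEA (pH 7.6), 5 mM MgCl2, 0.01% Tween-20. Coupling enzyme GAPDH (100 nM final) supplies unstable 1,3-BPG in-well.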
PI4K2A inh: PI4K2A (human) kinase inhibition | Q9BTU6 | purified PI4K2A, ADP-Glo luminescence, 1 h; hits give low values | activity change, negative = inhibition, % at 76.9 µM | 420,000 compounds, 0.13% hits; in the data active = activity change below about -50%; inconclusive = mostly about -30% to -49%;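 also: -100% = wells without enzyme as full effect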
Target sequence (Q9BTU6 whole entry, looked up): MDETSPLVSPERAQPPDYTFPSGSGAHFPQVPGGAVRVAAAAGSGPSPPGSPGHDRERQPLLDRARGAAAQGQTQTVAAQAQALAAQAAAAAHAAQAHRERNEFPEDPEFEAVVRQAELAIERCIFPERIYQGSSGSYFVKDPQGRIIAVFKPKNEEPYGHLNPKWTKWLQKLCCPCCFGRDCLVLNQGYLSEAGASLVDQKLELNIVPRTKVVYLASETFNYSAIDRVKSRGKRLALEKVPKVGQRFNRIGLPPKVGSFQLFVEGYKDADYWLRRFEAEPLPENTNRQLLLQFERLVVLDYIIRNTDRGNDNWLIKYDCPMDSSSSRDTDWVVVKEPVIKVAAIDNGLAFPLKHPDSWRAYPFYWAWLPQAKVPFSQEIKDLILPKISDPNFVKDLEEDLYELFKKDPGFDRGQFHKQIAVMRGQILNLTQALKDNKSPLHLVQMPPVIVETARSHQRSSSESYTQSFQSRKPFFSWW
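In this quantitative HTS, ADP production by PI4K2A was quantified luminescently after 1 h at ambient temperature; 100 microM adenosine served as plate-quality control.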
ADP-Glo interf: ADP-Glo luciferase interference, PI5P4K counter-screen; 1,100 tested, under 10 active; Potency, µM (highest dose often 76.9 µM), for inactives: top-dose activity change, negative = inhibition, usual class: inhibitors; shares compounds with PI5P4Ka inh; ADP-Glo detection counter-screen, luciferase luminescence, no enzyme
The depositor's hits bear a star; i = inactive; ? = inconclusive; . = no result shown. Unless noted, calls follow the shape of the dose curve; as a rule, active = well fitted curve in the direction sought with a large enough effect; inconclusive = small, poorly fitted or top-dose-only effect, or another doubt; inactive = no such curve, though single readings can be large; an effect the other way counts as inactive or inconclusive. Unless noted, % is scaled to controls: 0 for no effect and ±100 for the full control effect.

SMILES	Tb PFK block	PI5P4Ka inh	Pin1 inhibitor	PGK inhibitor	PI4K2A inh	ADP-Glo interf
COc1ccccc1N(CC(=O)N1CCC(C(N)=O)CC1)S(=O)(=O)c1ccccc1	3.1%	-75.2*	-15.8%	?	0.0	-6.7%
Cc1ccc(CNC(=O)c2ccc(-n3cccc3)cc2)cc1	-0.3%	-90.3*	?	-27.2%	-8.2	3.8%
N#CC(=C=[N-])C1=C(C#N)C(c2ccccc2F)C([n+]2ccccc2)C(O)(C2CC2)N1 (stereo unspecified)	2.5%	.	7.4%	-6.1%	0.0	.
COc1ccc(C(CC(=O)N2CCCCC2)c2c(OC)cc(OC)c3c(-c4ccccc4)cc(=O)oc23)cc1 (stereo unspecified)	-7.3%	-80.8*	10.6%	?	-2.0	4.5%
COc1cc(/C=C2\SC(c3ccc(C)cc3)=NC2=O)cc(OC)c1O	-9.8%	.	?	-30.0%	8.6	.
CC(C)NC(=O)CSc1nc(-c2cccs2)cc(-c2ccccc2)c1C#N	-0.9%	.	-3.8%	-2.8%	2.4	.
COc1cc(CCN(C(=O)c2cc3ccccc3[nH]2)C(c2ccccn2)c2nc3ccccc3[nH]2)cc(OC)c1 (stereo unspecified)	.	4.6	.	.	-1.3	.
CC(=O)c1cnc(N2CCCCC2)nc1C	-3.0%	1.9	-2.0%	-2.3%	12.2	.
Cc1ccc(CNC(=O)Cc2ccc(-n3cccc3)cc2)cc1	-10.7%	-4.4	3.7%	-2.3%	-0.7	.
O=C(CSc1nncn1-c1ccccc1)Nc1ccc(N2CCOCC2)cc1	-0.8%	-55.6*	-2.0%	-8.4%	0.6	1.0%
CC1(C)CC(Nc2ccc(Nc3ccccc3)cc2)CC(C)(C)N1	-13.9%	-15.3	-2.9%	-1.0%	-6.3	.
O=C(c1cccc(-n2cccc2)c1)N1CCN(S(=O)(=O)c2ccccc2)CC1	?	-68.5*	.	?	-20.4	2.8%
O=S(=O)(c1ccc(Br)cc1)N1CCCc2ccccc21	-0.9%	1.5	-0.8%	-1.5%	2.2	-5.5%
CS(=O)(=O)c1nc(-c2ccc(Br)cc2)cc(-c2ccccc2)c1C#N	6.9%	0.6	-0.1%	8.5%	9.3	.
COc1ccc(-n2c(C)cc(/C=C3\SC(=S)NC3=O)c2C)cc1	-6.0%	?	?	-4.9%	-0.1	.
COc1ccc(-n2c(SCC(=O)Nc3cc(C(=O)O)ccc3C)nc3ccccc3c2=O)cc1Cl	0.8%	-63.9*	-1.5%	4.6%	-1.1	.
CCn1nc(CC(=O)Nc2nnc(CC(=O)N3CCCC3)s2)c2ccccc2c1=O	1.1%	-1.6	?	-2.1%	-6.4	.
O=C(COC(=O)c1ccco1)Nc1nc2c(F)c(F)c(F)cc2s1	-0.8%	-53.3*	45.3%	-6.5%	-3.0	2.2%
CNC(=S)N(Cc1ccco1)Cc1cc2cc3c(cc2[nH]c1=O)OCCO3	0.0%	-56.7*	-3.3%	-7.9%	-2.7	1.0%
COc1ccc(OC)c(-c2csc(NC(=O)Cc3ccc(F)cc3)n2)c1	2.9%	20.8	2.6%	-2.2%	-1.0	.
CCC(C)N(C(=O)c1ccc(CNC(=O)c2cccc(Br)c2)cc1)C(C)CC (stereo unspecified)	.	.	.	.	3.0	.
COc1ccc(OC)c(C2CC(=O)N3CN(c4cccc(Cl)c4)CSC3=C2C#N)c1 (stereo unspecified)	-29.4%	-77.5*	-0.4%	-9.0%	-11.1	-11.0%
COc1ccc(CN2CCC(=O)N([C@H](CO)c3ccccc3)CC2)cc1OC	3.1%	1.9	3.1%	1.2%	-1.9	.
CC[C@]12c3[nH]c4cc(-c5ccco5)ccc4c3CCN1C(=O)[C@@H](CC(=O)NCCC1=CCCCC1)C[C@@H]2C(=O)N1CCN(C(=O)c2ccco2)CC1	-26.6%	-73.5*	10.8%	-12.0%	-53.4*	1.1%
CCOC(=O)Nc1ccc2c(CNC(C)c3ccccc3OC)cc(=O)oc2c1 (stereo unspecified)	-0.5%	-90.3*	8.0%	-6.3%	-0.7	-5.6%
SMILES	Tb PFK block	PI5P4Ka inh	Pin1 inhibitor	PGK inhibitor	PI4K2A inh	ADP-Glo interf
CCOc1ccccc1/C=C\c1nc(O)c([N+](=O)[O-])c(=O)[nH]1	5.9%	?	?	-1.7%	-2.3	.
COc1ccc(CN2CCC(=O)N([C@H](CO)CC(C)C)CC2)cc1OC	-1.9%	-58.8*	0.2%	-9.7%	-3.3	-7.4%
CCCCn1c(N)c(N(CCOC)C(=O)c2cccc(S(=O)(=O)N3CCCCCC3)c2)c(=O)[nH]c1=O	4.7%	-6.2	-0.1%	0.9%	5.2	.
CC(=O)Nc1cccc2cc(O)ccc12	.	-63.4*	?	-4.0%	-5.8	3.4%
CCOC(=O)C1(C)CCCN(C(=O)c2ccccc2C(F)(F)F)C1 (stereo unspecified)	.	-79.4*	.	.	-0.8	-5.2%
COc1ccc2c(c1)C=C(CN1CCN(Cc3ccccc3C)C(CCO)C1)CO2 (stereo unspecified)	0.5%	-1.5	?	-5.3%	-5.3	-0.3%
O=C(NCCc1ccc2c(c1)OCCO2)c1cc(F)cc(F)c1	-5.7%	0.4	0.0%	-4.1%	1.9	.
CCn1nc(CC(=O)Nc2nnc(CC(=O)N3CCOCC3)s2)c2ccccc2c1=O	0.5%	2.0	-4.9%	4.8%	0.3	-0.1%
CC(O)(P(=O)(O)O)P(=O)(O)O	.	6.6	.	8.3%	2.7	.
Cc1ccc(NC(=O)C2CCN(C(=O)NC3CCCCC3)CC2)cc1Cl	-8.2%	1.3	-5.0%	0.1%	-0.4	.
O=C1C2C(c3ccccc3)CC=CC2C(c2cccc(Br)c2)N1Cc1ccccc1 (stereo unspecified)	.	.	-2.4%	.	.	.
CC1Cc2ccccc2N1C(=O)CNc1cccc(S(=O)(=O)N2CCCC2)c1 (stereo unspecified)	0.0%	-66.3*	0.5%	-4.8%	0.6	-4.5%
O=C(c1ccc(-c2ccc([N+](=O)[O-])cc2)o1)N1CCN(S(=O)(=O)c2cccs2)CC1	-5.1%	-51.3*	6.1%	0.3%	-0.5	-9.1%
CCOc1ccc(CN2CCN(CC3=Cc4cccc(OC)c4OC3)CC2CCO)cc1 (stereo unspecified)	0.1%	0.3	-10.2%	-7.7%	-2.9	.
CS(=O)(=O)Nc1ccc(C2=NN(C(=O)c3ccco3)C(c3ccccc3)C2)cc1 (stereo unspecified)	-1.1%	-51.4*	2.0%	2.7%	-1.5	3.0%
O=[N+]([O-])c1ccc(Nc2ccccc2)c2nonc12	-4.6%	-26.3	48.2%	-7.1%	-8.0	.
Cc1ccc(NC(=O)Nc2cccs2)cc1	-24.0%	-54.4*	31.6%	i	-27.7	2.9%
CCOc1ccc(NC(=O)CN(C)C(=O)c2cc3c(s2)CCC3)cc1OCC	.	-79.7*	.	-12.3%	?	-5.4%
CCOC(=O)CCc1c(C)c2ccc(OCc3nn[nH]n3)cc2oc1=O	-0.5%	-21.8	-0.4%	2.4%	-5.3	.
O=C(c1ccc(F)cc1)c1cc2ccc(O)cc2oc1=O	-16.6%	-72.6*	-3.1%	?	-87.5*	?
COc1ccccc1-c1nc2ccccc2n(CC(C)C)c1=O	.	-71.8*	.	.	-2.4	-11.3%
